According to PubChem BioAssay:
Activity calls are given as the source filed them. Unless noted, how the calls were made is not given here.

What was measured:
[1] = system: XIP peptide (Xip251-270) binding; assay: small-molecule binders of XIP peptide, primary screen, biochemical, small-molecule microarray, fluorescence 635/667 nm, 0.1 µg/mL protein (AID 1182); details: fluorescent protein binding, 635 nm, higher = more signal, called active from +8 up or from −8 down
XIP peptide (Xip251-270) = assay: small-molecule binders of XIP peptide, primary screen, biochemical, small-molecule microarray, fluorescence 635/667 nm, 0.5 µg/mL protein (AID 1183); details: small-molecule microarray binding, fluorescence 635 nm; higher = more signal
[2] = Plasmodium falciparum growth inhibition, primary screen, strain 3D7, DAPI fluorescence, 100 nL (AID 1184);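 further: parasites grown inside human red blood cells in medium with human serum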; details: P. falciparum 3D7 growth, 3 d, higher = more signal
[3] = target: Homeobox protein Hox-A13 (Mus musculus) (UniProt Q62424); assay: inhibitors of HoxA13-DNA binding, primary screen, biochemical, fluorescence polarization, labeled oligonucleotide (AID 1185); details: 15 min, higher = more signal, called active from +8 up or from −8 down
Homeobox protein Hox-A13 (Mus musculus), sequence (Q62424 whole entry, looked up): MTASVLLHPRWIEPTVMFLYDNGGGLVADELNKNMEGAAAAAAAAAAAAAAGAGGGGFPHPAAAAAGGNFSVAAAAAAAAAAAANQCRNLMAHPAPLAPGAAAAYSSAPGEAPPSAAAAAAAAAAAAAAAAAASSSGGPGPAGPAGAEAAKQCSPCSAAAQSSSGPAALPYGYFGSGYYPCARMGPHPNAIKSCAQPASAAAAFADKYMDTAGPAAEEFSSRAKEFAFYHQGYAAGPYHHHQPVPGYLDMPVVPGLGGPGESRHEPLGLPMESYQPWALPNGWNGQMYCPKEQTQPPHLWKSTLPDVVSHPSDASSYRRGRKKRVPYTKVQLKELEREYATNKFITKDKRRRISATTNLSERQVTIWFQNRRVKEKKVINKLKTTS

[4] = inhibitors of hydroxyurea-induced Chk1 phosphorylation, primary screen, imaging, HeLa, phospho-Chk1 antibody, percent positive cells (AID 1186); details: hydroxyurea-induced phospho-Chk1 immunofluorescence imaging, higher = more signal
[5] = inhibitors of hydroxyurea-induced Chk1 phosphorylation, primary screen, imaging, HeLa, phospho-Chk1 nuclear intensity (AID 1187); details: hydroxyurea-induced phospho-Chk1 immunofluorescence imaging, higher = more signal

| SMILES | composite z-score [1] | composite z-score (XIP peptide (Xip251-270)) | z-score [2] | z-score [3] | z-score [4] | z-score [5] |
| --- | --- | --- | --- | --- | --- | --- |
| CCCNC(=O)[C@@]1(c2ccc([N+](=O)[O-])cc2)CC(=O)N(CC23CC4CC(CC(C4)C2)C3)[C@@H]1c1ccc(CO)cc1I | 1.18 (inactive) | 0.59 | -1.55 | -3.75 (inactive) | -0.28 (inactive) | -0.51 (inactive) |
| C=C[C@H](C)[C@H](OC(=O)Nc1ccc(OC)cc1)c1ccc(O)c2ccccc12 | 0.79 (inactive) | -0.147 | -0.767 | -4.27 (inactive) | -0.33 (inactive) | -0.382 (inactive) |
| [N-]=[N+]=NCc1ccccc1[C@@H]1OC(c2ccc(OCCCO)cc2)=N[C@]1(Cc1ccccc1N=[N+]=[N-])C(N)=O | 0.411 (inactive) | 0.785 | -1.63 | -3.75 (inactive) | 0.135 (inactive) | 0.278 (inactive) |
| CN(C)CCCC[C@@H]1NC(=O)[C@@H]2C[C@H](C(=O)NCCCCCCN)[C@H](c3ccc(O)cc3)N2C1=O | 0.674 (inactive) | 0.0252 | 0.0094 | -2.65 (inactive) | 0.136 (inactive) | -0.366 (inactive) |
| COCCn1c(C(=O)N(C)C)cc2c1C[C@H]1CN(C(=O)c3ccccc3)[C@@](Cc3ccc(F)cc3)(C(=O)OC)[C@@H]21 | 0.112 (inactive) | 0.0743 | -0.292 | -4.93 (inactive) | 0.562 (inactive) | 0.478 (inactive) |
| C[C@H]1C2[C@H](Cc3ccccc3)NC(=O)[C@]23C(=O)N[C@H](Cc2ccccc2)C(=O)N[C@H](Cc2ccccc2)C(=O)NC/C=C/CCC/C=C/C3[C@@H]2O[C@]12C (some centres not stated) | 0.353 (inactive) | 0.518 | -1.71 | -5.67 (inactive) | 0.275 (inactive) | 0.371 (inactive) |
| COc1ccccc1CN1C(=O)c2ccccc2[C@](Cc2ccccc2I)(C(=O)NCc2ccccc2)[C@@H]1c1ccc(CO)cc1 | -0.501 (inactive) | 0.801 | -0.818 | -2.8 (inactive) | 0.234 (inactive) | 0.365 (inactive) |
| CC(=O)NCCCC[C@@H]1NC(=O)[C@@H]2C[C@H](C(=O)NCc3ccc(F)cc3)[C@H](c3ccc(O)cc3)N2C1=O | 1.64 (inactive) | 1.01 | -0.448 | -1.2 (inactive) | 0.0701 (inactive) | 0.0917 (inactive) |
| CCN(CC)c1ccc(N2CC=CC34O[C@@H]5C=CCOC(=O)[C@@H]5[C@H]3C(=O)N(CCCCCO)[C@@H]4C2=O)cc1 (some centres not stated) | 0.614 (inactive) | -0.982 | -0.232 | -5.05 (inactive) | -0.23 (inactive) | -0.33 (inactive) |
| O=c1cccc(-c2ccccc2)o1 | -0.724 (inactive) | 0.765 | 0.495 | -1.85 (inactive) | 0.403 (inactive) | 0.0838 (inactive) |
| Cc1ccc(S[C@]2(C(=O)NCCN3CCOCC3)CC(=O)N(C3CCCCC3)[C@@H]2c2ccc(CO)cc2)cc1 | -0.202 (inactive) | 0.886 | -0.75 | -4 (inactive) | -0.0334 (inactive) | 0.206 (inactive) |
| CCCC[C@@H]1C[C@H]1[C@@H](NC(=O)c1ccco1)c1ccccc1 | -0.153 (inactive) | -0.041 | -1.46 | -2.46 (inactive) | 0.243 (inactive) | 0.428 (inactive) |
| CO[C@H]1O[C@H](CO)[C@@H](OC(=O)Nc2ccc3c(c2)OCO3)[C@H](OC(=O)Nc2ccc3c(c2)OCO3)[C@H]1OC(=O)Nc1ccc2c(c1)OCO2 | 2.3 (inactive) | 0.842 | -2.1 | -4.78 (inactive) | -0.134 (inactive) | 0.245 (inactive) |
| CC(C)N1C(=O)c2ccccc2[C@](C)(C(=O)NC2CC2)[C@@H]1c1ccc(CO)cc1 | -0.318 (inactive) | 0.0807 | -0.335 | -1.64 (inactive) | -0.119 (inactive) | 0.0866 (inactive) |
| [N-]=[N+]=Nc1ccccc1C[C@]1(C(=O)N2CCCCC2)N=C(c2ccc(OCCCO)cc2)O[C@H]1c1ccccc1N=[N+]=[N-] | 1.01 (inactive) | 0.659 | -2.34 | -1.63 (inactive) | -0.0268 (inactive) | 0.205 (inactive) |
| O=C1C2C=CC(C(O)c3ccc(-c4ccccc4)s3)N(Nc3ccccc3F)C2C(=O)N1c1ccccc1 (configuration not stated) | 0.251 (inactive) | 0.734 | -0.531 | 0.151 (inactive) | 0.184 (inactive) | 0.414 (inactive) |
| O=C(NCC(F)(F)F)[C@@H]1c2ccccc2C(=O)N(Cc2ccccc2)[C@H]1c1ccc(CO)cc1 | 0.377 (inactive) | -0.396 | -0.778 | -1.25 (inactive) | -0.571 (inactive) | -0.801 (inactive) |
